# Source: PubChem BioAssay
# A number with no mark means an inactive call. Results filed as inconclusive are left out. For part of these data: Entries with a potency or affinity are not part of this list. Active and inactive are the calls of the source. Unless noted, how the calls were made is not given here.
# Columns and labels:
# [1] = antimalarial activity against Dd2 strain (AID 2302;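 active means growth inhibition above 50% at the single 2 µM test dose, taken to imply half-maximal potency below 2 µM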;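 further: 0% = DMSO untreated growth and 100% = chloroquine plus artemisinin killed control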); details: P. falciparum Dd2 in RBCs, LDH growth readout, 72 h; at 2 µM; active compounds read high
# [2] = HepG2 cytotoxicity, primary screen, cytotoxicity control for P. falciparum antimalarial project, cell-based, ATP luminescence (AID 2303;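 active means inhibition above 50%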;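 further: 0% = DMSO wells and 100% = digitonin-killed cells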); details: HepG2 viability, 24-48 h, at 10 µM, active compounds read high
# [3] = molecular target: L-lactate dehydrogenase (Plasmodium falciparum (isolate CDC / Honduras)) (UniProt Q27743); test: PfLDH activity inhibition – cell lysate, 3D7 strain, counter-screen for P. falciparum growth inhibition project (AID 2304);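 further: 0% = vehicle and 100% = reference inhibitor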; details: P. falciparum 3D7 crude extract, LDH APAD/NBT absorbance; at 2 µM; active compounds read high
# Chain of L-lactate dehydrogenase (Plasmodium falciparum (isolate CDC / Honduras)) (Q27743 whole entry, looked up): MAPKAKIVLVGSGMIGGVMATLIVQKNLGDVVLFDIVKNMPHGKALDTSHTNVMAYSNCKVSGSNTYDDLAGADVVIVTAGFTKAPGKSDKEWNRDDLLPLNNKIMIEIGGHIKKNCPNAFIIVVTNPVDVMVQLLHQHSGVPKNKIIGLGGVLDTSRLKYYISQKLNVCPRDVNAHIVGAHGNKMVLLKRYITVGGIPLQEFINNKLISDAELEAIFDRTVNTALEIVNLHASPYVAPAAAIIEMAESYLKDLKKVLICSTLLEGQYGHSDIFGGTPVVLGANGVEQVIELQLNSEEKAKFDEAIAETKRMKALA
# [4] = inhibition of 3D7 malaria parasite growth – strain 3D7 (AID 2306);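 further: 0% = DMSO wells and 100% = chloroquine plus artemisinin control wells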; details: P. falciparum 3D7 erythrocytic growth, LDH absorbance, 72 h; at 2 µM; active compounds read high
# [5] = molecular target: Calcium-dependent protein kinase 1 (Plasmodium falciparum (isolate 3D7)) (UniProt P62344); test: PfCDPK1 kinase inhibitors, biochemical, TCAMS library (AID 1159585; cut-off not given, nearly all actives have IC50 up to about 0.98 µM;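 further: inhibitors leave more ATP so luminescence rises with inhibition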); details: recombinant PfCDPK1, Kinase-Glo ATP depletion luminescence
# Chain of Calcium-dependent protein kinase 1 (Plasmodium falciparum (isolate 3D7)) (P62344 whole entry, looked up): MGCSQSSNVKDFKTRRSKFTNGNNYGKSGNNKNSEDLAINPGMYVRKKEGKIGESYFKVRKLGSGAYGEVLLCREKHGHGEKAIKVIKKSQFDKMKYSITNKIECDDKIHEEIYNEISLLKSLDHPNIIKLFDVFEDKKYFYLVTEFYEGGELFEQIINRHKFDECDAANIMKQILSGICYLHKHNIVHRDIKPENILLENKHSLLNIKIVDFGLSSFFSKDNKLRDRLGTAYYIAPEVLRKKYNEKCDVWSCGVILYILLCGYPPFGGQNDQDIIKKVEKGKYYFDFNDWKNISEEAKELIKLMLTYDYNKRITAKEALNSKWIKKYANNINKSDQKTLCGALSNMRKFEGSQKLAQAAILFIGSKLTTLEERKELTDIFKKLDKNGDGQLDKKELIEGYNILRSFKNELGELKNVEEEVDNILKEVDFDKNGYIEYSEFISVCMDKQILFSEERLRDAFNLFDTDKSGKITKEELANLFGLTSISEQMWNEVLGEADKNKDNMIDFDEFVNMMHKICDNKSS
# [6] = molecular target: Plasmodium falciparum protein kinase 6 (PK6, PF3D7_1337100) (UniProt Q8IDW1); test: PfPK6 kinase inhibitors, biochemical, TCAMS library (AID 1159586); details: recombinant PfPK6, Kinase-Glo ATP depletion luminescence
# Chain of Plasmodium falciparum protein kinase 6 (PK6, PF3D7_1337100) (Q8IDW1 1-305): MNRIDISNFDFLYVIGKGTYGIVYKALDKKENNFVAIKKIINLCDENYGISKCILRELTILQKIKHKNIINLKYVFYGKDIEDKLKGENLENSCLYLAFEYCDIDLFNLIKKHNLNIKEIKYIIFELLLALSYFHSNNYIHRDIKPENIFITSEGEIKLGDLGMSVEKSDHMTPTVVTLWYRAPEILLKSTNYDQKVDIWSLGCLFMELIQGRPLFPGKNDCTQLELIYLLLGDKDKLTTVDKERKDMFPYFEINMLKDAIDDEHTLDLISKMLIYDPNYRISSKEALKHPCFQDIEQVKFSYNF
# [7] = molecular target: Protein kinase 7 (PK7), Plasmodium falciparum 3D7 (PF3D7_0213400) (UniProt Q7YTF7); test: inhibition of Plasmodium PK7 catalytic activity – biochemical, TCAMS antimalarial set, Kinase-Glo luminescence (AID 1159587); details: recombinant PfPK7, Kinase-Glo ATP depletion luminescence
# Chain of Protein kinase 7 (PK7), Plasmodium falciparum 3D7 (PF3D7_0213400) (Q7YTF7 1-343): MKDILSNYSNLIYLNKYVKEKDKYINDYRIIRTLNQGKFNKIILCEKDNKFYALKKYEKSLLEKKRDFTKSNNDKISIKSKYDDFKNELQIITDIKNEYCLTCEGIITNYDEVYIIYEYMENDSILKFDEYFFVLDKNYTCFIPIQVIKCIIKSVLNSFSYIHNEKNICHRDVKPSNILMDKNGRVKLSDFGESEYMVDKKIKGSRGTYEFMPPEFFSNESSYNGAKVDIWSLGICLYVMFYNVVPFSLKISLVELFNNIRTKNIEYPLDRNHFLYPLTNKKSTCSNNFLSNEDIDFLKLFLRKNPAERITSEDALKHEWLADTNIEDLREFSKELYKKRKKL
# [8] = molecular target: Calcium-dependent protein kinase 4 (Plasmodium falciparum (isolate 3D7)) (UniProt Q8IBS5); test: PfCDPK4 kinase inhibitors, biochemical, TCAMS library (AID 1159588; cut-off not given, nearly all actives have IC50 up to about 0.91 µM); details: recombinant PfCDPK4, Kinase-Glo ATP depletion luminescence
# Chain of Calcium-dependent protein kinase 4 (Plasmodium falciparum (isolate 3D7)) (Q8IBS5 whole entry, looked up): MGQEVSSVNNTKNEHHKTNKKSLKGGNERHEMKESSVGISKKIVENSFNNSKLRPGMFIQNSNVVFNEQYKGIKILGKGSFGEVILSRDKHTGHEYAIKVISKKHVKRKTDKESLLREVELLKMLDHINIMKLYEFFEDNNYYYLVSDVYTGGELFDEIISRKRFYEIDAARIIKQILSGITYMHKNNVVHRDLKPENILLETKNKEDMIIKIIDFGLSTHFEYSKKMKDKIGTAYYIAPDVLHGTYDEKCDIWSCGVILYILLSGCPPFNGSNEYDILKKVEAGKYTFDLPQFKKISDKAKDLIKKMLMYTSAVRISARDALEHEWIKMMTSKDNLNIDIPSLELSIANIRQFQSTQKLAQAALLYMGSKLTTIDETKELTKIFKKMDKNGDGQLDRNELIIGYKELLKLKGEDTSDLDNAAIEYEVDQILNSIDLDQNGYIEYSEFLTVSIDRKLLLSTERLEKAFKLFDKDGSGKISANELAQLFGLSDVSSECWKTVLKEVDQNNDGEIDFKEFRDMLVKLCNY
# [9] = growth inhibition of DIPG glioma cells, dose response, cell-based, SU-DIPG-XIII, MIPE5.0, CellTiter-Glo, qHTS (AID 1347064; cut-off not given, nearly all actives have AC50 up to about 23 µM;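 on AC50: cells exposed to compound for 48 hours before the viability read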); details: SU-DIPG-XIII viability, CellTiter-Glo ATP luminescence
# [10] = circadian clock period modulators, cell-based, LOPAC library, luminescence reporter (AID 2774); details: circadian reporter cells, at 7 µM, actives lie on both sides;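 further: values are relative to mean of DMSO wells on each plate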
# [11] = test system: Hepatitis C virus NS3 helicase; test: HCV NS3 helicase inhibitors, primary screen, biochemical, fluorescence polarization, LOPAC1280 library (AID 687035; in the data active means inhibition above about 37%); details: Purified HCV NS3 helicase, Cy5-dT15 ssDNA binding fluorescence polarization; active compounds read high; concentration not given here
# [12] = Cy5 fluorescence quenching or enhancement artefacts, artefact control for HCV NS3 helicase inhibitor project, biochemical, LOPAC1280 (AID 687037); details: Cy5-DNA-NS3h complex fluorescence interference counterscreen
# [13] = phospholipid biosynthesis inhibitors in animal cells, primary screen, cell-based, LOPAC library, screen 4 (AID 1347384); details: phospholipid biosynthesis inhibition screen, at 10 µM
# [14] = test system: Aerobactin synthetase IucA (Klebsiella pneumoniae); test: IucA aerobactin synthetase inhibitors, biochemical, Tocris library, absorbance (AID 1345561); details: purified IucA enzyme assay, absorbance (OD) read-out; active compounds read low;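 tested at 8 µM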;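 further: 100% = enzyme without compound and 0% = no enzyme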
# [15] = inhibitors of Cryptococcus chitosan production, flow cytometry, Cibacron Brilliant Red staining (AID 1347148); details: Cryptococcus neoformans chitosan, active compounds read low; at 99.1 µM unless noted;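 further: compound exposure lasted three days at 37 degrees C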
# [16] = molecular target: Tyrosine-protein kinase ABL1 (Homo sapiens) (UniProt P00519); test: PubChem AID 493040; details: kinase panel binding, pKi
# Chain of Tyrosine-protein kinase ABL1 (Homo sapiens) (P00519 whole entry, looked up): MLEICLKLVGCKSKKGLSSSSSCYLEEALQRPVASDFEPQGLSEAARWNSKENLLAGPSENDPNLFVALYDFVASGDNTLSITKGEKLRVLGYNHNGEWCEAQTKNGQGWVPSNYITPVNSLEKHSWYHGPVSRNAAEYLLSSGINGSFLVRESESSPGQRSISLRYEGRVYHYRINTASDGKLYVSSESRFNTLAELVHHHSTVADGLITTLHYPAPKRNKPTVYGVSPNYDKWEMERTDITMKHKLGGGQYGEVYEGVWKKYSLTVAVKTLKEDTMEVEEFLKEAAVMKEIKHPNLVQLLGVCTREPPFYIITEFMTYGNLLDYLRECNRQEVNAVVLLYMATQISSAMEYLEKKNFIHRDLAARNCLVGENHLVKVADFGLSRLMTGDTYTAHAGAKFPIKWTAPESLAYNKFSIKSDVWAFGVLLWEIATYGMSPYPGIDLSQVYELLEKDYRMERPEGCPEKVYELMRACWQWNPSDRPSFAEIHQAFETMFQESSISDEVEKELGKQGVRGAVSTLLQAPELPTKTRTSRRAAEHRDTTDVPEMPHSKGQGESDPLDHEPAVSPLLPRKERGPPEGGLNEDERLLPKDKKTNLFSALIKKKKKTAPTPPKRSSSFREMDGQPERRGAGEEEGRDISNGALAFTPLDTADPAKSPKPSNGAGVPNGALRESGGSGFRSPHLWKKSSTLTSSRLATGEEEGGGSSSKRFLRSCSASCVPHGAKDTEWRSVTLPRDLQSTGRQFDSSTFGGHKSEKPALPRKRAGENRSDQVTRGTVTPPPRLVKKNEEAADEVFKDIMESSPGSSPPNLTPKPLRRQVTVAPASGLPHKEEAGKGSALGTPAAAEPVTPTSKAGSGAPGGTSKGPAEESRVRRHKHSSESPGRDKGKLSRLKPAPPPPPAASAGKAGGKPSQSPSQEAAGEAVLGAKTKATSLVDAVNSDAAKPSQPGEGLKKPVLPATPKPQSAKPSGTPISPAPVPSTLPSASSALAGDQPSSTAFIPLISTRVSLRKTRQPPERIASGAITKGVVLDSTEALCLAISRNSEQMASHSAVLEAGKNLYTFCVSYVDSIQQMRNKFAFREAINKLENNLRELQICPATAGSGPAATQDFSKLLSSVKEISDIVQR
# [17] = hESC survival regulators, cell-based (AID 493140); details: human embryonic stem cell survival screen; active compounds read high;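 further: cells exposed to compounds for four days before counting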
structure (smiles),measurement,setting,value
Cc1ccc(O)cc1Nc1ccnc2cc(-c3ccccn3)ccc12,growth inhibition,[1],98% (active)
same,inhibition,[2],6%
same,inhibition,[3],-2%
same,growth inhibition,[4],97% (active)
same,outcome,[5],inactive
same,outcome,[6],inactive
same,outcome,[7],inactive
same,outcome,[8],inactive
Cn1c(=O)c(Oc2ccc(F)cc2F)cc2cnc(NC3CCOCC3)nc21,outcome,[9],inactive
CN(C)c1cc2c(Nc3ccc4c(cnn4Cc4ccccc4)c3)ncnc2cn1,period change,[10],0.33 h
same,inhibition,[11],-1%
same,fluorescence ratio (interference),[12],1
same,outcome,[13],inactive
COc1ccc(-c2oc3ncnc(N)c3c2-c2ccc(NC(=O)Nc3cc(C(F)(F)F)ccc3F)cc2)cc1,AC50,[9],3.72 µM (active)
NC(=O)c1ccc(-c2nc(-c3ccc4c(c3)OCO4)c(-c3ccccn3)[nH]2)cc1,remaining activity,[14],110%
same,fold fluorescence,[15],18.6 [at 130.1 µM]
same,outcome,[16],inactive
Cn1cc(/C=C2\C(=O)Nc3cccnc32)c2ccccc21,AC50,[9],8.33 µM (active)
Cn1cc(C2=C(c3cn(CCCSC(=N)N)c4ccccc34)C(=O)NC2=O)c2ccccc21,survival,[17],72.7
same,remaining activity,[14],106%
same,fold fluorescence,[15],10.1 [at 109.3 µM]
CN(C)c1cc2c(Nc3ccc4nc(Cc5ccccc5)[nH]c4c3)ncnc2cn1,growth inhibition,[1],29%
same,inhibition,[2],11%
same,inhibition,[3],0%
same,growth inhibition,[4],85% (active)
same,outcome,[5],inactive
same,outcome,[6],inactive
same,outcome,[7],inactive
same,outcome,[8],inactive
Fc1ccc(-c2nc3n(c2-c2ccncc2)CCS3)cc1,remaining activity,[14],117%
Nc1ncnc2occ(-c3ccc(NC(=O)Nc4cc(C(F)(F)F)ccc4F)cc3)c12,growth inhibition,[1],99% (active)
same,inhibition,[2],57% (active)
same,inhibition,[3],-1%
same,growth inhibition,[4],99% (active)
same,outcome,[7],inactive
same,outcome,[8],inactive
